This note sets out measurements from PubChem BioAssay AID2314 (National Center for Advancing Translational Sciences (NCATS), 2010).

“And” between values parts separate entries of the source, which are not always exact repeats. Equal entries are not always repeated. The whole screen tested about 300,000 compounds, of which about 37,000 (12%) were called active. This is one part of a sample in which actives are shown more often than they occur. No stated cut-off is given here; in the data, active means max response mostly above about 13% (no sharp cut-off); inactive means mostly below about 14%.

The nature of this experiment: Cycloheximide Counterscreen for Small Molecule Inhibitors of Shiga Toxin. Further: read at 38.3 µM for the half of the compounds with a filed dose; 0% is about no effect. The settings on record: cell reporter, cycloheximide protein synthesis inhibition counterscreen; hits give high values.
Take `CC(=O)c1cccc(NC(=O)CN2C(=O)c3cccnc3Oc3ccc(Cl)cc32)c1`: the max response was 8.12% (inactive).
Take `Cc1sc2nc(SCC(N)=O)n(C)c(=O)c2c1C`: the max response was -2.39% (inactive).
On to `COc1ccc(NC(=O)CCN2CCCC2)c(OC)c1`, for which the max response is -1.44% (inactive).
In the case of `CC(C)(C)N(Cc1ccccc1)C(=O)c1ccncc1`, the max response is -0.936% (inactive).
For the compound `O=C(COc1ccc2c3c(c(=O)oc2c1)CCCC3)NCC(O)c1ccccc1` (stereo not drawn), the max response is -1.36% (inactive).
The result for `O=c1c2cc(-c3ccccc3)sc2nc2n1N=C(c1cccs1)CS2` reads 57% (active).
With `O=C(Oc1cccc(C(=S)N2CCOCC2)c1)c1cccc(Cl)c1` the figure was -0.347% (inactive); with `Cc1onc(-c2ccccc2Cl)c1C(=O)NCCn1ccc2ccccc21`, -2.37% (inactive).
As for `CCCC(=O)Nc1c(O)c2ccccc2[nH]c1=O`, the max response is -3.15% (inactive).
Take `O=C(O)C1CCCN1S(=O)(=O)c1ccc(Br)cc1` (stereo not drawn): the max response was -3.32% (inactive).
Turning to `CC(=O)n1cc([C@H]2C=C(C(=O)N3CCOCC3)O[C@@H](OCc3ccc(CO)cc3)C2)c2ccccc21`, the max response is -0.396% (inactive).
Turning to `Cc1ccccc1N1C(=O)C(Oc2ccc(Cl)cc2)C1CNCC1CCCO1` (stereo not drawn), the max response was 0.428% (inactive).
Take `O=C(Nc1ccccc1C(F)(F)F)c1cc(-c2ccc(O)cc2)on1`: the max response is 37.9% (active).
As for `COc1ccccc1-c1nnc(SCC(=O)Nc2ccccc2)o1`, the max response is 11.4% (active).
With `CCc1ccc(NC(=O)N2CCN(c3ccccc3)CC2)cc1`, the max response is 12% (inactive).
As to `O=c1c(-c2ccccc2)cnc2n1CCS2`, the max response was -4.67% (inactive).
Turning to `CC(=O)N/C(=N/c1nc(C)cc(C)n1)Nc1ccc(F)cc1F`, the max response is -4.27% (inactive).
Consider `COC(=O)C1[C@H]2SC(C)(C)C(C(=O)OC)N2C(=O)N1Cc1nc2ccccc2s1` (stereo partly drawn), for which the max response is 0.765% (inactive).
On to `Brc1ccc(-c2nnc(-c3ccccc3)o2)o1`, for which the max response is 30.6% (active).
For the compound `c1ccc2[nH]c(-c3nc4ccccc4[nH]3)nc2c1`, the max response is 33.9% (active).
For the compound `S=C(Nc1ccc(Br)cc1)NC1CCN(Cc2ccccc2)CC1`, the max response is -1.87% (inactive).
As for `CCc1ccc(-c2nnn(Cc3nn[nH]n3)n2)cc1`, the max response was -4.49% (inactive).
In the case of `O=C(CSc1nnc(-c2ccc(NS(=O)(=O)c3ccccc3)cc2)o1)NCC1CCCO1` (stereo not drawn), the max response was -1.17% (inactive).
`O=C(N/N=C/c1cccc2cccnc12)[C@H]1C[C@@H]1c1ccccc1`: the max response is 8.61% (inactive).
`CCCc1nnc(SCC(=O)Nc2ccc(C(=O)OCC)cc2)o1`: the max response is 3.14% (inactive).
The result for `S=C(NCCc1ccccc1)N1CCn2cccc2C1c1ccncc1` (stereo not drawn) reads 6.15% (inactive); that for `Cc1nn(-c2ccccc2)c(C)c1/C=C/C(=O)OC(C)C(N)=O` (stereo not drawn), 18.6% (active).
Turning to `COc1ccc(C(=O)Nc2ccc(CN3CCOCC3)cc2)cc1`, the max response was 21.3% (inactive).
As to `Cc1nn(CC(=O)N2CCCCC2)c(=O)c2nn(-c3ccccc3)c(C)c12`, the max response was -0.579% (inactive).
Regarding `CCOC(=O)c1sc2nc(SC)nc(-c3ccccc3)c2c1N`, the max response is -2.15% (inactive).
On to `O=C(CCN1C(=O)c2ccncc2C1=O)Nc1ccc2c(c1)OCCO2`, for which the max response was 1.67% (inactive).
`CC(=O)Nc1ccc(NC(=O)[C@@H](NC(=O)c2cccc(C)c2)C(C)C)cc1`: the max response was -5.14% (inactive).
Regarding `CC(CN1CCCCC1)OC(=O)c1ccccc1Cl` (stereo not drawn), the max response was 22.1% (active).
Turning to `O=C(OCC(O)C(O)COC(=O)c1ccccc1)c1ccccc1` (stereo not drawn), the max response was -1.94% (inactive).
In the case of `CCN1N=C(c2ccccc2)CCC1=O`, the max response was -2.27% (inactive).
As to `CCOc1cc(C)c(S(=O)(=O)NCc2ccccn2)cc1C`, the max response is -2.56% (inactive).
Turning to `CN(C)c1ccnc2sc3c(=O)n(Cc4ccccc4)cnc3c12`, the max response was -5.28% (inactive).
In the case of `O=C(N/N=C/c1ccc(Cl)c(Cl)c1)c1ccc2nc[nH]c2c1`, the max response was 16.3% (active).
As for `COc1ccc(-n2ncc3c(N4CCc5ccccc54)ncnc32)cc1`, the max response was 49.8% (active).
With `C/C(=N\NC(=O)c1cccc(N2CCCC2=O)c1)c1ccc(N)cc1` the figure was 27% (inactive); with `COc1ccc(Cl)cc1-n1c(C)cc(C(=O)OCC(=O)N2CC(=O)Nc3ccccc32)c1C`, 0.969% (inactive).
For the compound `CCCNC(=O)CCc1c(C)nc2c(c(C)nn2-c2ccccc2)c1C`, the max response is -1.68% (inactive).
Turning to `CC(=O)c1cc(CN2CCC(n3nccc3NC(=O)c3ccccc3Cl)CC2)cs1`, the max response was -1.43% (inactive).
`O=C(CN(c1ccccc1)S(=O)(=O)c1ccc(Cl)cc1)Nc1ccccc1C(=O)N1CCCC1`: the max response was -1.5% (inactive).
Turning to `COc1c(O)cc2oc(-c3ccc(O)c(O)c3)cc(=O)c2c1O`, the max response is 43% (active) and 45.2% (active).
As to `O=C(NCc1cccnc1)c1ccccc1NC(=O)c1c(F)cccc1F`, the max response was 7.34% (inactive).
For the compound `COc1ccc(N2CCN(C(=O)c3cn(C)c4ccc(S(=O)(=O)N5CCOCC5)cc4c3=O)CC2)cc1`, the max response is 0.725% (inactive).
Take `Cc1cccc(C(=O)OC(C)CN2CCCC2)c1` (stereo not drawn): the max response was 6.5% (inactive).
Turning to `COc1ccc(N2CCN(C3CC(=O)N(c4ccc5c(c4)OCCO5)C3=O)CC2)cc1` (stereo not drawn), the max response was 1.96% (inactive).
`O=C(C1CCCO1)N(c1ccc(F)cc1)C1C=CS(=O)(=O)C1` (stereo not drawn): the max response was -9.85% (inactive).
As to `O=C(CCC1CCCN(C(=O)c2ccc(F)c(F)c2)C1)N1CCN(c2ccccn2)CC1` (stereo not drawn), the max response is -2.81% (inactive).
The result for `O=C(Nc1ccc2ccccc2c1)/C(=C/c1cccc(Br)c1)NC(=O)c1ccco1` reads -5.2% (inactive); that for `COc1ccc(-c2nc3cc([N+](=O)[O-])ccc3o2)cc1OC`, 24% (active); that for `c1ccc(CSc2nnc(-c3ccco3)c(-c3ccco3)n2)cc1`, 5.66% (inactive).
As for `CCOc1ccc(CCNC(=O)C(CC)n2nc(C)n3c(cc4sccc43)c2=O)cc1OCC` (stereo not drawn), the max response was -1.8% (inactive).
In the case of `O=C(c1nnc(-c2ccc(Cl)cc2)o1)C1CCCC1`, the max response is 15.5% (active).
Take `COc1cccc(N(CC(=O)Nc2cccc(N(C)S(C)(=O)=O)c2)S(C)(=O)=O)c1`: the max response was -2.16% (inactive).
Take `Cc1ccc(S(=O)(=O)N(CC(=O)NN=C2CCN(C)CC2)c2ccc(F)cc2)cc1`: the max response is -0.935% (inactive).
The result for `Cc1ccc(C)c(NC(=O)C(OC(=O)c2ccc(C)s2)c2ccccc2)c1` (stereo not drawn) reads 6.66% (inactive); that for `CCSc1nnc(NC(=O)c2ccc(C)cc2)s1`, 32.4% (active); that for `O=C(Nc1ccccc1C(=O)O)c1cc(S(=O)(=O)N2CCCCC2)cs1`, -3.51% (inactive).
On to `O=C(NCCCN1CCOCC1)c1cc2c(s1)CCC2`, for which the max response is 15.4% (active).
With `CCc1ccc(NC(=O)N[C@H](C(=O)O)C(C)CC)cc1` (stereo partly drawn) the figure was 9.38% (inactive).
